Records with an inconclusive call do not appear. The source holds several records for some structures; these can differ, active in one and inactive in another. Activity calls are given as the source filed them. Unless noted, the call rests on the fitted dose curve; in most records, active means well fitted curve in the direction sought with a large enough effect; inconclusive means small, poorly fitted or top-dose-only effect, or another doubt; inactive means no such curve, though single readings can be large; an effect the other way counts as inactive or inconclusive.
Experiments:
[1] = Cytometry Cell-Based qHTS for Inhibitors of the mTORC1 Signaling Pathway in MEF cells (AID 2668); further: potency means the concentration at half of the fitted maximal effect
Outline: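 MEFs (Tsc2-/-, p53-/- stably expressing WT Tsc2) treated 24 h at 37 degree Celsius, fixed, stained with Alexa-488 anti-phospho-rpS6 Ser235/236 and propidium iodide; Acumen laser scanning. Reported as % positive cells, phospho-S6 normalized to PI.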

[2] = Validation screen for small molecules that induce DNA re-replication in MCF 10A normal breast cells (AID 463097); further: nearly all actives have a fitted effect of over 60% in size; further: potency means the concentration at half of the fitted maximal effect
Outline: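 MCF 10A cells exposed to compound 48 hr at 37 C, 5% CO2, then Hoechst-stained 40 min. Laser-scanning imaging of nuclear DNA content (405 nm ex, 500-530 nm em); re-replication scored as rise in nuclei with elevated fluorescence intensity.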

[3] = molecular target: Ubiquitin carboxyl-terminal hydrolase 2 (Homo sapiens) (UniProt O75604); assay: qHTS Validation Assay for Inhibitors of Ubiquitin-specific Protease USP2a Using CHOP2 as the Reporter (AID 463106)
Outline: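 USP2 core (10 nM final) was preincubated with compound 30 min at RT in pH 8.0 Tris/CaCl2/beta-ME/CHAPS buffer. Ub-CHOP2 and reporter substrate (25 nM final each) were then added, with fluorescence (Ex 485/Em 531) read after 60 min. Data were normalized to NEM full inhibition and fitted to concentration-response curves.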

[4] = molecular target: DNA polymerase III PolC-type (Bacillus subtilis (strain 168)) (UniProt P13267); assay: qHTS Validation Assay for the Inhibitors of DNA Replication in Gram-Positive Bacteria (AID 485295); further: potency means the concentration at half of the fitted maximal effect
Outline: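 Reconstituted B. subtilis Pol III holoenzyme (PolC, beta clamp, SSB, primase) preincubated with compound, then M13Gori single-stranded circular template with dNTPs/NTPs added; room temperature reaction. Stopped with EDTA/PicoGreen; dsDNA fluorescence read, EDTA as full-inhibition control.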

[5] = molecular target: Tumor susceptibility gene 101 protein (Homo sapiens) (UniProt Q99816); assay: qHTS Validation Assay for Iinhibitors of HIV-1 Budding by Blocking the Interaction of PTAP/TSG101 (AID 485342; calls by dose curve)
Outline: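 Tsg101 binding domain (10 uM) with FITC-labeled PTAP peptide (50 nM) in HEPES pH 7.5 buffer, 20 min at r.t. with compounds. Binding measured by fluorescence polarization.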

[6] = qHTS Validation Assay to Find Inhibitors of Chronic Active B-Cell Receptor Signaling (AID 485345; active means well fitted curve in the direction sought with a large enough effect in the main read-out, with a control signal flat, not every such curve was filed as active; further: potency means the concentration at half of the fitted maximal effect)
Outline: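 TMD8 ABC-DLBCL cells stably carrying doxycycline-inducible IkappaBalpha–green luciferase fusion plus unfused red luciferase; compounds 46 uM to 3 nM, 4 h at 37C with doxycycline. Corrected green/red luminescence ratio normalized to 10 uM MG-132 and basal cell wells; curves fitted.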

[7] = molecular target: Beta-2 adrenergic receptor (Homo sapiens) (UniProt P07550); assay: qHTS validation assay of beta-arrestin-biased ligands of beta2-adrenergic receptor (AID 485366)
Outline: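 Arrestin-recruitment (Tango) reporter: ligand-bound beta2-AR recruits beta-arrestin, releasing tTA, which upregulates luciferase. Titrations of up to 46 microM incubated 18 hr at 37 degrees C before luminescent readout.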

[8] = Quantitative high throughput screen for delayed death inhibitors of the malarial parasite plastid, 96 hour incubation (AID 488745); further: nearly all actives have a fitted effect of over 70% in size; further: potency means the concentration at half of the fitted maximal effect
Outline: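 Infected erythrocytes were added to compound in Albumax-supplemented RPMI 1640 at 0.1% parasitemia and 2% hematocrit (final), incubated 96 h at 37 C under 5% CO2, then luciferase reagent was added and luminescence measured.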

[9] = Quantitative high throughput screen for delayed death inhibitors of the malarial parasite plastid, 48 hour incubation (AID 488752); further: nearly all actives have a fitted effect of over 65% in size; further: potency means the concentration at half of the fitted maximal effect
Outline: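 Readout is firefly luciferase luminescence from a reporter integrated into the parasite genome, with lower signal taken as inhibited growth. Infected red cells (0.1% parasitemia, 2% hematocrit final) are cultured with compound for one 48 h cycle at 37 C.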

[10] = molecular target: Thioredoxin reductase 1, cytoplasmic (Rattus norvegicus) (UniProt O89049); assay: qHTS Assay for Substrates of Mammalian Selenoprotein Thioredoxin Reductase 1 (TrxR1) (AID 488772);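 further: NADPH fluorescence in the first read after selenite addition and not the 8 min delta; series mostly up to about 57 µM; a drop in NADPH fluorescence below the no-compound background marks a TrxR1 substrate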
Outline: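 Quantitative HTS in Tris-HCl buffer at pH 7.5 with EDTA and Tween-20, using rat TrxR1, 400 uM NADPH and 400 uM selenite (final). A fall in initial NADPH fluorescence relative to background marked substrate behaviour.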

[11] = molecular target: Thioredoxin reductase 1, cytoplasmic (Rattus norvegicus) (UniProt O89049); assay: qHTS Assay for Inhibitors of Mammalian Selenoprotein Thioredoxin Reductase 1 (TrxR1) (AID 488773); settings: Potency: inhibition;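 further: drop in NADPH fluorescence over an 8 min run after selenite addition; series mostly up to about 57 µM; nearly all actives have a fitted effect of over 40% in size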
Outline: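 Steps: enzyme (90 nM) plus NADPH (400 uM final), 5 min at ~22 deg C; compound added, 15 min; selenite (400 uM final) added; fluorescence followed for 8 min. Concentration-response curves derived from the normalized delta values.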

[12] = molecular target: M-phase phosphoprotein 8 (Homo sapiens) (UniProt Q99549); assay: qHTS Validation Assay for Inhibitors for MPP8 Chromodomain Interactions with Methylated Histone Tails (AID 488949); further: nearly all actives have a fitted effect of over 55% in size; further: potency means the concentration at half of the fitted maximal effect
Outline: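 MPP8 (50 nM) was pre-bound to 50 nM biotinylated H3(1-18)K9me3 peptide in PBS pH 7.4 with 0.01% Tween-20. Compounds were then added for 30 min at room temperature, and complex disruption was read by AlphaScreen with streptavidin donor and nickel-chelate acceptor beads.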

[13] = molecular target: Chromobox protein homolog 1 (Homo sapiens) (UniProt P83916); assay: qHTS Validation Assay for Inhibitors of HP1-beta Chromodomain Interactions with Methylated Histone Tails (AID 488953); further: nearly all actives have a fitted effect of over 50% in size; further: potency means the concentration at half of the fitted maximal effect
Outline: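 50 nM HP1-beta + 50 nM biotin-H3(1-18)K9me3, PBS pH 7.4, 0.01% Tween-20, 30 min RT; compound added, 30 min RT; AlphaScreen beads 10 ug/mL final, 30 min dark; luminescence read.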

[14] = molecular target: Methanococcus maripaludis chaperonin (MmCpn) (UniProt Q6LX38); assay: High-Throughput Screening for Modulators of Cytosolic Chaperonin Activity: MmCpn Primary Screen (AID 488978);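 further: 50 nM MmCpn enzyme hydrolysing 30 µM ATP at 37 °C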
Outline: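 MmCpn at 50 nM final was preincubated 5 min at RT with compound. ATP was then added at 30 uM final for 10 min at 37 C. ADP formed was detected by Transcreener HTRF (665/590 nm).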

[15] = molecular target: Transient receptor potential cation channel subfamily V member 1 (Homo sapiens) (UniProt Q8NER1); assay: HTS Assay for Compounds that Act as Enhancers of the Vanilloid Receptor 1 (AID 488979)
Outline: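 TRPV1 cells loaded with Fluo-8 calcium dye; compound added and Ca2+ signal (ex 480/em 520 nm) followed 3 min, then capsaicin at EC20 added and read 2 more min to detect enhancement.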

[16] = molecular target: Thyrotropin receptor (Homo sapiens) (UniProt P16473); assay: qHTS Assay for Antagonists of the Thyroid Stimulating Hormone Receptor (AID 488980); further: series mostly up to about 58 µM
Outline: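 TSHR-transfected HEK293 cells (2000/well) in HEPES-buffered HBSS with 70 uM RO 20-1724 were stimulated with 4 nM TSH (EC80, final) in the presence of compound. cAMP was measured by HTRF competition after lysis and 30 min at RT.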

[17] = molecular target: Flap endonuclease 1 (Homo sapiens) (UniProt P39748); assay: qHTS Validation Assay for the Inhibitors of Human Flap endonuclease 1 (FEN1) (AID 488816)
Outline: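 Human FEN1 (10 nM) preincubated 15 min at room temperature with compounds, then flap DNA substrate added at 50 nM final. Fluorescence read at 0 and 15 min; concentration-response fitted with four-parameter Hill equation.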

[18] = molecular target: D(1A) dopamine receptor (Homo sapiens) (UniProt P21728); assay: HTS Assay for Allosteric Agonists of the Human D1 Dopamine Receptor: Primary Screen for Agonists (AID 488981); further: potency means the concentration at half of the fitted maximal effect
Outline: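 Tetracycline-induced HEK293 Trex D1 cells with forced coupling to calcium, loaded with no-wash calcium dye; kinetic fluorescence read 180 s after compound addition for agonism, then a further 180 s after an EC20 dopamine challenge for potentiation.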

[19] = High Content Imaging Cell-Based qHTS for Inhibitors of the mTORC1 Signaling Pathway in MEF Cells (AID 2667); further: potency means the concentration at half of the fitted maximal effect
Outline: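 WT MEFs (Tsc2-/-, p53-/- re-expressing Tsc2), in DMEM + 10% FBS, were treated with compound for 24 h at 37 C. Cells were then fixed and stained for phospho-rpS6 Ser235/236 with propidium iodide as cell count. Values are % positive cells, with thresholds set against rapamycin-treated cells.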

[20] = molecular target: ATP-dependent 6-phosphofructokinase (Trypanosoma brucei brucei) (UniProt O15648); assay: qHTS Validation Assay to Find Inhibitors of T. brucei phosphofructokinase (AID 485368); settings: outcome: dose series up to 57.5 µM
Outline: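 Steps: substrate mix (0.5 mM F6P, 0.1 mM ATP, MgCl2, TEA pH 8.0); compound; 1.25 nM T. brucei PFK; 45 min RT; ATP depletion 10 min; ADP-to-ATP detection 10 min; luminescence read; curve fitting and classification.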

Measured: Potency

Chain of Thyrotropin receptor (Homo sapiens) (P16473 whole entry, looked up): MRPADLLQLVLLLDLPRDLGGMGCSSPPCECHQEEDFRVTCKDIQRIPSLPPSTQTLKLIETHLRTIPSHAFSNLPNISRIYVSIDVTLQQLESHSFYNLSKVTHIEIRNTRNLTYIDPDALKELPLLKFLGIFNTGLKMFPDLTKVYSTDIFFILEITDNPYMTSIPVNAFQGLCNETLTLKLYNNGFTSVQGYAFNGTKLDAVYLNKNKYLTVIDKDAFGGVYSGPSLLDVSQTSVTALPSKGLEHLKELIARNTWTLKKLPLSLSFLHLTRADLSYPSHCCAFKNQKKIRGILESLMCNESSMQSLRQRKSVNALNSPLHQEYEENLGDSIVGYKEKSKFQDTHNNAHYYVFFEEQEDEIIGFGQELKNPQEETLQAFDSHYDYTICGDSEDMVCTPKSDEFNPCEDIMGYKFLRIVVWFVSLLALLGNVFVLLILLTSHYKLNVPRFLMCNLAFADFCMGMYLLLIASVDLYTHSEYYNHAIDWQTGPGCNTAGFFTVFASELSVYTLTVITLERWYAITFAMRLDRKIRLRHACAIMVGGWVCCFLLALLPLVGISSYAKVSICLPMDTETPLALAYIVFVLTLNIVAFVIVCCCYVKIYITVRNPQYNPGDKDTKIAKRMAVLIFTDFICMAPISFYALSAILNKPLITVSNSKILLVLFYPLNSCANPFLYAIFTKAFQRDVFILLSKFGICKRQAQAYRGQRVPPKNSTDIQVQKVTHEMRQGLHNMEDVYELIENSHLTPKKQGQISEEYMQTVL
Chain of Ubiquitin carboxyl-terminal hydrolase 2 (Homo sapiens) (O75604 whole entry, looked up): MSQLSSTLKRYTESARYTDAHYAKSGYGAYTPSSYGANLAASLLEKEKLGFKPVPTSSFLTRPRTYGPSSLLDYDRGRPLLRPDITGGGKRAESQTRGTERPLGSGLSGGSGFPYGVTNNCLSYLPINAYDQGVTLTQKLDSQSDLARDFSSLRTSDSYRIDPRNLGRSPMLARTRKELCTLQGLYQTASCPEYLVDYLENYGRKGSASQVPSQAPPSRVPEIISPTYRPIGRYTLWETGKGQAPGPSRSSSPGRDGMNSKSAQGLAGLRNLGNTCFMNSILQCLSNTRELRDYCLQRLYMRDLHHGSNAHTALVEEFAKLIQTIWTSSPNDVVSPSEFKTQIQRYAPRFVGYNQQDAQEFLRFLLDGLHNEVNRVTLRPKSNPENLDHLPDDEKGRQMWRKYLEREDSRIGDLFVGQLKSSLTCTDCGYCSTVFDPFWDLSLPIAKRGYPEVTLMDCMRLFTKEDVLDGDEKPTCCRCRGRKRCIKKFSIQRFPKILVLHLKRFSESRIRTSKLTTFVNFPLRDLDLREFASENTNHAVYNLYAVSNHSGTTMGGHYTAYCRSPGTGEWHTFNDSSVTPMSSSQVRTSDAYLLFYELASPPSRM
Chain of Transient receptor potential cation channel subfamily V member 1 (Homo sapiens) (Q8NER1 whole entry, looked up): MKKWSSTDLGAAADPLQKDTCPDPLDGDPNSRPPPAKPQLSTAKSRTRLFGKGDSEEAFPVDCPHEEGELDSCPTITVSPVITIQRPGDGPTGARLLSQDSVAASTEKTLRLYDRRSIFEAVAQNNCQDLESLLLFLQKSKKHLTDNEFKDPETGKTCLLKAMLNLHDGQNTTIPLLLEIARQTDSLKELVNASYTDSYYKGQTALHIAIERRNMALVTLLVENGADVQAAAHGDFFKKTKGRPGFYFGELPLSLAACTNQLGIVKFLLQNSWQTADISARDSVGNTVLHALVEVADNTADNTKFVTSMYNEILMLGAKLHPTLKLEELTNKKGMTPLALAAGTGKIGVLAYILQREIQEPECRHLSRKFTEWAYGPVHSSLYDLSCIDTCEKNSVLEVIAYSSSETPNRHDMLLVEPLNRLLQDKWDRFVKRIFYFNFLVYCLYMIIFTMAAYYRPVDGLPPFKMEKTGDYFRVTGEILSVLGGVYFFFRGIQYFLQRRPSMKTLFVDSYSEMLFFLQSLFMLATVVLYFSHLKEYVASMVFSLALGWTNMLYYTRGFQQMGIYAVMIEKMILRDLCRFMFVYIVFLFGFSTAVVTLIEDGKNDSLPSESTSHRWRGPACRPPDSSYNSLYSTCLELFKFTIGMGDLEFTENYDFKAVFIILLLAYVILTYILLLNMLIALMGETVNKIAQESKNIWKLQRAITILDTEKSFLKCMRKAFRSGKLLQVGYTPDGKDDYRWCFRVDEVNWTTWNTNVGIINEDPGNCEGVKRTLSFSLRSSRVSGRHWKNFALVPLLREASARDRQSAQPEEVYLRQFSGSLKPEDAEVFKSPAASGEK
Chain of ATP-dependent 6-phosphofructokinase (Trypanosoma brucei brucei) (O15648 whole entry, looked up): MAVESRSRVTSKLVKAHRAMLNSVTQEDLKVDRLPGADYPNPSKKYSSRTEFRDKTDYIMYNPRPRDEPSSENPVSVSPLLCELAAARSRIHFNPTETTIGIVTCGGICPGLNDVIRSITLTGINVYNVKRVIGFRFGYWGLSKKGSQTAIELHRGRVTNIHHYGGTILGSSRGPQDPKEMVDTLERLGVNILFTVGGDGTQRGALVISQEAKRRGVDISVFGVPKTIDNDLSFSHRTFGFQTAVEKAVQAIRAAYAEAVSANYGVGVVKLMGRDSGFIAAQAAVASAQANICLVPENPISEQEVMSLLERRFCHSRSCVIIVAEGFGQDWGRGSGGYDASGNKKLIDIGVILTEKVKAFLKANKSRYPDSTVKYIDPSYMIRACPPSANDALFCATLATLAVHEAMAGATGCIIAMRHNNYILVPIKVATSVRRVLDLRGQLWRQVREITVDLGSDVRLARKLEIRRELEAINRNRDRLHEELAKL
Chain of DNA polymerase III PolC-type (Bacillus subtilis (strain 168)) (P13267 whole entry, looked up): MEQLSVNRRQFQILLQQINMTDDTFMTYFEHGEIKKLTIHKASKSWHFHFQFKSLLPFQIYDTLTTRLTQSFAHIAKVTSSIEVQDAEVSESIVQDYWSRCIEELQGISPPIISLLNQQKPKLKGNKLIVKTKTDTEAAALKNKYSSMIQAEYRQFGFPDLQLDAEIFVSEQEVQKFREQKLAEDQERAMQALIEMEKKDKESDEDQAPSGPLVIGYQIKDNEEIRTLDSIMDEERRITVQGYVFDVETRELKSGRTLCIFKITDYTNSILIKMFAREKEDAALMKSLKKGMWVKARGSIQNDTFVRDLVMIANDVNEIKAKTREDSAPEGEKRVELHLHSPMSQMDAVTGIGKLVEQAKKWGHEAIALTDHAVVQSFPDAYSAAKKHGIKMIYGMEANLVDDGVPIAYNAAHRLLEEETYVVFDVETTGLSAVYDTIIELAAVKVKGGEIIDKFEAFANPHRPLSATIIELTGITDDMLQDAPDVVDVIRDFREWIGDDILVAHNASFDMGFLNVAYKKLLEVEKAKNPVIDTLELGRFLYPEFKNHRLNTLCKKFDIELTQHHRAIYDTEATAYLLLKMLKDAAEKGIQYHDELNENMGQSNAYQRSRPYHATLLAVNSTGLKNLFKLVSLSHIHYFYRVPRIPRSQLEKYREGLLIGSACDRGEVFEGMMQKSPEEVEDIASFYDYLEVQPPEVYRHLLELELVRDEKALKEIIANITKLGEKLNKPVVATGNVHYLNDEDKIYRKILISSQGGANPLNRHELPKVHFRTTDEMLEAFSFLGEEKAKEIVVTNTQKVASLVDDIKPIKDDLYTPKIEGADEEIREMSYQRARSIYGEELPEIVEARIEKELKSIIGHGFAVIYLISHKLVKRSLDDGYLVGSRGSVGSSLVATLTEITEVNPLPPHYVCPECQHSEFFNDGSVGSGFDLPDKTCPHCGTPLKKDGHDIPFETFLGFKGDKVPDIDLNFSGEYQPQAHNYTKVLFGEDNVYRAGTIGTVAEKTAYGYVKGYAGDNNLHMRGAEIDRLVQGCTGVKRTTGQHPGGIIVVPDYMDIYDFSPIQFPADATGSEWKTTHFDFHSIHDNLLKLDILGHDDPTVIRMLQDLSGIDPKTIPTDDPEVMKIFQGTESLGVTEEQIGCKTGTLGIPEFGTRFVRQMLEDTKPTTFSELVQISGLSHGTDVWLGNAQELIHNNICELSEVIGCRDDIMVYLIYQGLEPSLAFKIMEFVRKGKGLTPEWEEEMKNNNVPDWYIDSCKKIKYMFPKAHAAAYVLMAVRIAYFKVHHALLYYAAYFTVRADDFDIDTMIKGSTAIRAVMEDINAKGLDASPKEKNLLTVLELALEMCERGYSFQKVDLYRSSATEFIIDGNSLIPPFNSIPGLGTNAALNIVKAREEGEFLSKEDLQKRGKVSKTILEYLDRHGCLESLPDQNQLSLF
Chain of Flap endonuclease 1 (Homo sapiens) (P39748 whole entry, looked up): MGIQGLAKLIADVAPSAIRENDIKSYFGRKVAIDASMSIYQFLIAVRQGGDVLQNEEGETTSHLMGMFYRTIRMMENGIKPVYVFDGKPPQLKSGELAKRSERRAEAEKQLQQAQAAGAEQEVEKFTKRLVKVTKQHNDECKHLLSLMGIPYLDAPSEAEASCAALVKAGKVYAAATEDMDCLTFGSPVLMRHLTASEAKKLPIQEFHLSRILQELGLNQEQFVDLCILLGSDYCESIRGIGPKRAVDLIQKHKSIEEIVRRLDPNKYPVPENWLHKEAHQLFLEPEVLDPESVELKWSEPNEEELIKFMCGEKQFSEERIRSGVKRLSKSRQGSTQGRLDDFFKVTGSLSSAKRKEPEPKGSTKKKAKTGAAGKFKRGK
Chain of Methanococcus maripaludis chaperonin (MmCpn) (Q6LX38 1-543): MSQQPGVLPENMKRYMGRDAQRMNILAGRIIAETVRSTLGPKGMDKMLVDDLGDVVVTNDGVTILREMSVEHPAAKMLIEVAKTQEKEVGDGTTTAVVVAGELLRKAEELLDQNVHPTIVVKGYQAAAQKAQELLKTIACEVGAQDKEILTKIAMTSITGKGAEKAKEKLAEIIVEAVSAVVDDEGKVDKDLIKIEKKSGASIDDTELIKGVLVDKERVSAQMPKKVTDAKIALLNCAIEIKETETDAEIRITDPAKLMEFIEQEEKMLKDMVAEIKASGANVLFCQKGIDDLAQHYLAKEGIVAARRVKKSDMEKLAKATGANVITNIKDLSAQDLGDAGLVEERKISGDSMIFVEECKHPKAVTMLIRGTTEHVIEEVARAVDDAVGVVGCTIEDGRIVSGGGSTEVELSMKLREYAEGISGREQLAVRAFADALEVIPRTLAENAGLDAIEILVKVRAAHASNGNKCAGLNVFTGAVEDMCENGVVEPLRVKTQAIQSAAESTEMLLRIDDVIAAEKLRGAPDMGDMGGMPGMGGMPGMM

O=C(CCCN1CCC(O)(c2cccc(C(F)(F)F)c2)CC1)c1ccc(F)cc1
active: [1] 13.1 µM | [8] 9.28 µM | [9] 13.1 µM
not listed: [17] | [18] | [19] | [20]
inactive: all other assays above

c1cc(CN2CCCCC2)cc(OCCCNc2nc3ccccc3s2)c1
active: [1] 16.5 µM | [8] 2.94 µM | [9] 8.28 µM
not listed: [2] | [6] | [13] | [15] | [19] | [20]
inactive: all other assays above

CCC(=O)c1ccc2c(c1)N(CCCN(C)C)c1ccccc1S2
active: [19] 16.5 µM
inactive: [3] | [4] | [5] | [6] | [7] | [11] | [17] | [12] | [14] | [18]

COc1cc(C(=O)OCCCN2CCCN(CCCOC(=O)c3cc(OC)c(OC)c(OC)c3)CC2)cc(OC)c1OC
active: [8] 6.57 µM | [9] 13.1 µM
not listed: [1] | [2] | [6] | [12] | [13] | [19] | [20]
inactive: all other assays above

C[n+]1cc2c3c(ccc2c2ccc4cc5c(cc4c21)OCO5)OCO3
active: [4] 8.44 µM
31.6 µM (active) and inactive: [12]
inactive: [19] | [1] | [3] | [7] | [10] | [11] | [17] | [13] | [14] | [18]

CCOC(=O)C1=C(C)NC(C)=C(C(=O)OC)C1c1cccc([N+](=O)[O-])c1 (stereo not given)
active: [6] 9.2 µM
not listed: [1] | [2] | [8] | [9] | [13] | [19] | [20]
inactive: all other assays above

CCNC(=O)N1CCN(CCCC(c2ccc(F)cc2)c2ccc(F)cc2)CC1
active: [8] 1.65 µM | [9] 2.94 µM | [18] 15.8 µM
not listed: [1] | [10] | [13] | [15] | [17]
inactive: all other assays above

O=C1NCN(c2ccccc2)C12CCN(CCCC(c1ccc(F)cc1)c1ccc(F)cc1)CC2
active: [12] 14.1 µM | [13] 39.8 µM
inactive: [3] | [4] | [5] | [7] | [20] | [11] | [17] | [15] | [16] | [18]

O=c1[nH]c(=O)n([C@H]2C[C@H](O)[C@@H](CO)O2)cc1Br
not listed: [1] | [20]
inactive: all other assays above

COc1cc2c(cc1OC)-c1cc(=Nc3c(C)cc(C)cc3C)n(C)c(=O)n1CC2
active: [8] 3.7 µM | [9] 2.62 µM | [13] 35.5 µM
39.8 µM (active) and inactive: [12]
not listed: [2] | [6] | [14]
inactive: all other assays above

Nc1ncn([C@@H]2O[C@H](CO)[C@@H](O)[C@H]2O)c(=O)n1
active: [2] 3.16 µM
not listed: [1] | [6] | [19] | [20]
inactive: all other assays above

OCCN1CCN(CC/C=C2/c3ccccc3Sc3ccc(C(F)(F)F)cc32)CC1
active: [2] 12.6 µM | [8] 6.57 µM | [9] 8.28 µM | [12] 25.1 µM | [13] 35.5 µM
not listed: [1] | [6] | [15] | [20]
inactive: all other assays above

CCCC(C(=O)OCCN(CC)CC)(c1ccccc1)c1ccccc1
not listed: [1] | [6] | [8] | [9] | [12] | [13] | [14] | [20]
inactive: all other assays above

COC(=O)C1=C(C)NC(C)=C(C(=O)OCCN(C)Cc2ccccc2)C1c1cccc([N+](=O)[O-])c1 (stereo not given)
active: [19] 18.5 µM | [8] 3.29 µM | [9] 2.94 µM
not listed: [1] | [2] | [6] | [12] | [13] | [17]
inactive: all other assays above

NC(N)=NC(=O)Cc1c(Cl)cccc1Cl
active: [8] 5.22 µM
not listed: [2] | [6] | [9] | [20]
inactive: all other assays above
